Source: the supplement of paper PMC11417369
The full ranking holds about 25,000 sequences; the median of “ln(normalized median fluorescence intensity)” is about 9.7, and the highest 2% start at about 11. The sample as a whole holds a higher share of the highest values than the screen did.

test system: PfAP2-HC AP2 domain (GST-tagged); experiment: gcPBM binding intensity (ln(normalized median fluorescence intensity)); higher = stronger DNA binding
Summary of the method: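 An Agilent 4 × 180k array carrying primer-extended double-stranded 36-bp intergenic genomic probes and negative controls received GST-tagged P. falciparum DNA-binding domains expressed in E. coli, about 25 μg on average, for 1 h. The binding buffer contained 1× PBS, 1% milk, 0.2 mg/ml BSA, 0.5% salmon testes DNA and 0.03% Triton X-100. Binding intensity is the top Masliner-normalised natural-log median intensity across replicate spots of either probe orientation, read after Alexa488 anti-GST antibody staining and a 488 nm scan.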

Sequence	gcPBM binding intensity (ln)
ATGTGTATATGTTAATGTACAAATTTTGAAAATGCC [XGTACX_site2685]	9.86
AAGAAAATTAACCCATGTACTTATGTAGATAGCAAG [XGTACX_site1049]	9.87
CAGGCGTGAAATATACGTACACACATTATTTATATT [XGTACX_site5337]	9.94
AATCGTGTTCTGAATACACACTAATACAAATTTGTA [CACACA_site6058]	9.75
GCGAAATATTATTATAGTATACAAATACTTCTATGA [CACACA_negctrl_site197]	9.51
ACGTTTTATTTTTATTGTACTCACATTGAAATGAAT [XGTACX_site6094]	10
TTTTCTTGTAAATTACGTACGAATGTGTAGAGAAAT [XGTACX_site1339]	9.47
TATACACATATATAAACACACAAAAAAAAAAAAAAA [CACACA_site7041]	9.57
TCAAAAATAAAGATCACACATATATATATATATATA [CACACA_site4381]	9.73
AGTCAATTTTGTGTGTCAACATTTATATAAAGAATG [TGCATGCA_negctrl_site400]	9.71
ATATGTTACAGACACACACACACATAAAAAAACAAA [CACACA_site3248]	11.1
AAAAAAAATATATATGCACACACAAAAAAACAAATT [CACACA_site8349]	10.2
AAGGAAATATAATATACACACATAAGTGTACTTCTA [CACACA_site6079]	9.81
ACGTACTGCCCTAAAGTGCATATATAATATAAACGA [GTGCAC_site9911]	9.52
TAAATAAATATATATTCACACACAAACATATATATA [CACACA_site9332]	10.5
AATAAATAAAAATGCACACAGTTAACATGTTGAATT [CACACA_site4795]	10.2
TATAAATTAATGACATGTACATAAAAGTATAGATGT [XGTACX_site6534]	9.95
ATATTTTTTTATAAATGTACAAAAATAATATTGCAT [XGTACX_site7399]	9.48
TATATATATATATGTAGTACTCAATATTGTAGATTA [XGTACX_site3856]	9.64
TTTTTTTTTTGATGTTGTACATATATACTATATAAT [XGTACX_site1332]	9.65
TAAAAAAAAAAAAAAACACACATATAAATATTTATA [CACACA_site6702]	9.61
GTAGAGAAAAAAATGTGGACACAAAAAATAAAAAGG [XGTACX_site4058]	9.79
CATATACTCGGACACACACACACACCGACAAAAAAA [CACACA_site4433]	11.1
TGGAAAATTATAAGGTGTACATATAAGCTATTATAT [XGTACX_site118]	9.63

Sequence	gcPBM binding intensity (ln)
CGCGCACACGGACACACACACACACGGATATAAATA [CACACA_site7102]	11.3
TTTTTTTCTTTATTAGCACACATAATATTATATATG [CACACA_site8841]	9.79
CATAAATACAAATATACACACATATTTATATTTATA [CACACA_site7277]	9.78
AAAAAAAAAAAAAAAACACACATATATATATATATA [CACACA_site2436]	10.4
AACATACATAAACACACACACACACCCACACCCACA [CACACA_site8058]	10.8
CCATAAAAAGGATACACACACACACCGACATATATA [CACACA_site4653]	10.9
AATAAATATAAATACACACCCATATAAATATAAATA [CACACA_site7264]	10.1
AGTATACTCGGACACACACACACATATATATATATA [CACACA_site5031]	11.7
CTTACCAAAAAACACACACACACAAAATATATAAAT [CACACA_site1870]	11.2
GATATGTTTTCCTAGGTTCATGATGATAGGTAGTTT [XGTACX_negctrl_site217]	9.83
ATAGACAGCGCACAAACACACAAACACCCACCCACA [CACACA_site8043]	10.1
ATTACTAAAAAATATAAACACACATATATTTTACAT [CACACA_site8633]	9.88
CAAGCACAGAAACACACACACACACCGACACAGACA [CACACA_site4359]	10.9
TACGTAGCCACACTAACACACACAAATATGCACAAT [CACACA_site8942]	10.9
TATATATAAAAACACACACACACACCCTATAATTAT [CACACA_site4063]	11.3
TATAAATAAAAACACACACACACATATATATATATA [CACACA_site2268]	10.7
TACACCCATAGACACACACACACGCATAAAAAAAAA [CACACA_site8428]	11.1
TATACGCAGAAACACACACACAAAAAAAAAAAAAAA [CACACA_site427]	10.5
TATGTGCCAAGACACACACACATATTTATATTTATA [CACACA_site6360]	10.2
TGAACACACGAGCACACACACACATCTATATTTATA [CACACA_site6607]	11.1
AAAAAAAAAAAAAACACACACACACCCACATATACA [CACACA_site2663]	10.6
CAATATATTTGATTTACACACTTACAATGTATATAA [CACACA_site2994]	9.55
ATGTTATAATTTAGTGTGCACATATTAAGAGGAACA	10.1
AAATATAAACGGCACACACACAAAAAAAGAAAAAAA [CACACA_site649]	11

Sequence	gcPBM binding intensity (ln)
CCAACAAAAATAAGCACACACAAATATACATACATA [CACACA_site3606]	11.1
TTTTTGTTATATAAAGTGCAGTGACAAGCAGTTTAA	9.56
ATTCAATAAACGTATTGTACAAAAGAACGATATATT [XGTACX_site2533]	9.78
TACAAAAGCTATAACATTCACCACATTATAAAAATA [CACACA_negctrl_site1112]	9.78
TGTTAATTAAAACATCATTAATATTATTAAAAATAC [XGTACX_negctrl_site509]	9.36
TGTATATTTGATTCATGTACATATTTTATTTTAACT [XGTACX_site5169]	9.72
AAAATCACAAAACACACACACACAAAAAAAAAAAAA [CACACA_site1443]	10.5
TGCATATGCATTATTTGTACATATGTAGATAATTAT [XGTACX_site6930]	9.63
TAATAAATAAATGACACACACACACGCAAAAAAAAA [CACACA_site7275]	10.6
CATACATAGATATATACACACATACCTATAAATACA [CACACA_site6513]	10.2
ATATTTATTTATAATTGTACTAATAATATATTTTAA [XGTACX_site587]	9.51
GGAAAAACCATTCGCACACACACATAATATATAATA [CACACA_site1424]	10.2
CACACCACCAACAAAAGTACATACATATATATATAT [XGTACX_site5781]	9.82
AGTAACAAAAGAAAAAAATATGCAAACATATATATA [XGTACX_negctrl_site468]	9.65
AAAAATATAAATGACACACACTTAAAAACAAAGAAA [CACACA_site4540]	10.2
AAATATAAAAATAGCACACATATATACATATATATA [CACACA_site56]	9.88
TTTCAATAATAAAAAACACACACAAAAAAAAATAAT [CACACA_site8905]	11
TATTATATAAAATATTTTATTATATCATCTTCTCTA [XGTACX_negctrl_site319]	9.44
AAAAAATTAATAAAAACACACAAAAAAAATAAACAA [CACACA_site1907]	9.95
AATTGTAAATTGGGCACTTATAAAAATGAACAAATA [CACACA_negctrl_site1583]	9.71
TGAATAAATCAAAGCACACATACACCCACATATATA [CACACA_site286]	10.2
TATATATATATATATACACACATACAGATATATATT [CACACA_site4629]	9.88
ATATGTACATATCTCATGCACTTAACAAAAAAAAAG [GTGCAC_site9898]	9.56
ATATGTCACTTGTATACACACATATAGATTTCAATC [CACACA_site7519]	9.94

Sequence	gcPBM binding intensity (ln)
AAACTTGTAAGAAACACACACACACCCATATATATA [CACACA_site797]	10.5
AACGCACGAGGACACACACACATATTTATATTTATA [CACACA_site6608]	11.4
GTATCAAAAGAATACACACACACATACAGATATATA [CACACA_site5975]	11.2
ATTTACATAAATTGCATATATCGATGTAAATAAATA [CACACA_negctrl_site1150]	9.5
CATACACCCAGACACACACACATATATATATATATA [CACACA_site634]	10.4
AAAAAAAAAAAAAACACACACAACACCCATACCTTA [CACACA_site3621]	11.2
TAAGAAATAAATAGTACACACATAGACACACGCACA [CACACA_site6821]	10.7
TATAAAAATAGGATTTGTACATATAAAAAAGGAAAA [XGTACX_site8678]	9.73
TTTTCTAAAAAAAGTTGTACATCTTATTTATATTAT [XGTACX_site295]	9.63
TTAATACCCGGACACACACACACAAAATAAAATACA [CACACA_site4296]	10.6
TTAGGACAAAAAAAAATAAAAATAAAATAAAATAAT [CACACA_negctrl_site1613]	9.61
TATATATATTTATACACACACATATATTTATATATT [CACACA_site484]	9.97
AAAAAACAAAAACACACACACACATATATATATATA [CACACA_site3654]	10.9
CACAAACAAAAACACACACACACACCGACAAAAATG [CACACA_site5362]	10.6
ATATCTAAATATATTACACACAGATATCTTCCTATA [CACACA_site3701]	9.87
AAAAAAAATACATACACACACACACGCACATATATA [CACACA_site7645]	11.7
ATATTTATGTAATGTTTGATTTTTTTTTTATGTGTG [CACACA_negctrl_site1422]	9.88
TTGAGAAAAATTAATGGTACACATATTATAAGTATA [XGTACX_site6539]	9.7
CATATACACGAACACACACACATATAAATAAATATA [CACACA_site6379]	10.6
TATGGTAAATACAACACACACACATATGTATTTATA [CACACA_site4666]	10.3
CTTTGTGTTAAAAGTAGTACACCAAAAATATGACTT [XGTACX_site622]	9.55
